# From PubChem BioAssay AID1671193 (National Center for Advancing Translational Sciences (NCATS), 2021)
# Screen size: about 150,000 compounds; about 180 (0.12%) were called active. Roughly 6% stayed inconclusive and do not appear here. For the sample, actives were picked, then their nearest neighbours and some compounds at random. Values without a mark were called inactive. Calls follow the shape of the dose curve; as a rule, active = well fitted cell-killing curve with a large enough effect; inconclusive = small, poorly fitted or top-dose-only effect, or effect the other way; inactive = flat fitted curve, though single readings scatter.
# Test: GF-AFC viability counterscreen for inhibitors of alpha-synuclein gene (SNCA) expression; also: nearly all actives have a fitted effect of over 30% in size
# Settings: HEK-293-SNCA-luc viability, GF-AFC fluorescence, 24 h; series mostly up to 57.1 µM; activity change, negative = cytotoxicity: at the top concentration
# Text: Assay Submitter (PI): Daniel R. Scoles Ph.D.
# Department of Neurology, University of Utah, Salt Lake City, Utah
# Accumulation of alpha-synuclein is a main underlying pathological feature of Parkinson's disease (PD) and alpha-synucleinopathies, for which lowering expression of the alpha-synuclein gene (SNCA) is a potential therapeutic avenue. Using a cell-based luciferase reporter of SNCA expression we performed a quantitative high throughput screen (qHTS) of 155,885 compounds in dose response. The screening assay was generated using genome editing to insert the luciferase gene downstream and in frame of the SNCA gene in HEK-293 cells (1). A viability counterscreen using GF-AFC was used to eliminate cytotoxic and false positive compounds. After in silico analysis (clustering, removal of frequent hitter nuisance chemotypes), inhibitor compounds from the primary screen were selected for follow up and re-tested at 11-doses in the SNCA-luc cells (luciferase and GF-AFC confirmation), and in CMV-luc expressing cell line to flag general transcriptional repressors.
# Described herein are the results of the GF-AFC viability counterscreen for SNCA inhibitors; inactivity (no decrease in fluorescence signal, not cytotoxic) is the desired output for this assay.
# 1. Dansithong, W., Paul, S., Scoles, D. R., Pulst, S. M., and Huynh, D. P. (2015) Generation of SNCA Cell Models Using Zinc Finger Nuclease (ZFN) Technology for Efficient High-Throughput Drug Screening. PLoS ONE 10, e0136930.
# SEQUENCE No. (e.g., 1, 2, 3, etc.); […] (e.g., Cells, Incubation, Reagent, etc.); VALUE; DESCRIPTION
# 1; Cells; 4 uL; Dispense 1500 HEK-293-SNCA-luc cells/well into Greiner 1536-well white / solid bottom tissue culture treated plate. The plate was covered with metal lids with gas-exchange holes.
# 2; Incubate; 24 hours; Incubate at 37C, 5% CO2, 95% RH.
# 3; Compounds; 23 nL; Compounds and controls were transferred via a Kalypsys Pin Tool (Wako USA) equipped with a 1536-slotted pin array. The plate was covered with metal lids with gas-exchange holes.
# 4; Incubate; 24 hours; Incubate at 37C, 5% CO2, 95% RH.
# 5; Dispense; 1 uL; Dispense Gly-Phe-7-amino-4-trifluoromethylcoumarin (GF-AFC, prepared at 125 uM in PBS) was added. The plate was covered with metal lids with gas-exchange holes.
# 6; Incubate; 30 min; Incubate at 37C, 5% CO2.
# 7; Detector; Fluorescence; Measure fluorescence with ViewLux microplate reader (PerkinElmer) equipped with 405/10 excitation and 540/25 emission filters.
# 8; Dispense; 3 uL; Dispense ONE-Glo ([…]) lucifase detection reagent was added to each well. Plates were covered with metal lids with gas-exchange holes.
# 9; Incubate; 15 min; Incubate at room temperature.
# 10; Detector; Luminescence; Measure luminescence with ViewLux microplate reader (PerkinElmer) equipped with clear filters.
# NOTES (numbers refer to sequence above)
# 1; HEK-293-SNCA-luc were cultured and suspended in phenol-red free DMEM (4.5 g/L glucose, 25 mM HEPES, cat #21063 (Thermo)).
# 3; Compounds were added to the assay plate in an 11-point intra plate dose response, 1:3 titration in DMSO with a final concentration range of […]. Vehicle-only plates, with DMSO being pin-transferred to every well, were inserted at the beginning of screening runs to confirm expected assay performance. Activity was normalized to wells containing medium only (-100% activity, full inhibition) and SNCA-luc cells treated with DMSO vehicle control (0% activity), contained on the same plate as test samples.
# 10; Signals were analyzed, and dose-response curves were fit using the Hill equation. Compounds in curve classes -1.1, -1.2, -2.1, -2.2 in the SNCA-luc assay were considered active. Compounds were eliminated from further consideration if also active (curve class -1.1, -1.2, -1.3, -1.4, -2.1, -2.2, -2.3, -2.4) in the GF-AFC cytotoxicity assay.
# Potency is read from the fitted curve at half-maximal effect.
Structure (SMILES),"activity change, negative = cytotoxicity",Potency
Cc1ccnc(NC(=O)C2CC(=O)N(c3n[nH]c4cc(Br)ccc34)C2)c1 (configuration not stated),1.61%,
CC1=C[C@@H](CNC2CC2)[C@H](C(C)C)C[C@H]1Cc1nnc(-c2ccc(C)cc2)o1,,35.5 µM (active)
CCOC(=O)c1cccc(NC(=O)c2ccc3c(c2)N(C)C2CCCCN2C3=O)c1 (configuration not stated),4.91% [at 12.5 µM],
O=C(c1ccc(F)cc1)N1CCN(c2cc(-c3ccc(F)cc3)[nH]n2)CC1,6.86%,
O=C([C@H]1CCCN1C(=O)c1ccc(Cl)nc1)N1CCCC(c2nc3ccncc3[nH]2)C1 (some centres not stated),-7.77%,
COCC(=O)N[C@H]1C[C@H]2C(=O)Nc3ccc(/C=C/c4ccc(OC)cc4)cc3C(=O)N2C1,-2.8%,
CC1=C[C@@H](CN2CCC(O)CC2)[C@H](C(C)C)C[C@H]1Cc1nnc(-c2ccccc2F)o1,-25.2% [at 87.6 µM],
CCCS(=O)(=O)c1ncc(Cl)c(C(=O)Nc2scc(-c3ccccc3)c2C(=O)OCC)n1,-14.4%,
COC[C@@H]1[C@H](NC(=O)C2(Cn3ccnc3)CC2)[C@@H]2CCO[C@H]12,0.192%,
O=c1c2nc(OCc3ccc(-n4cccn4)cc3)ccc2ncn1Cc1ccccc1,-18.7% [at 87.6 µM],
Cc1ccc(OCc2nc(C3CCN(C(=O)Cc4cccc(F)c4)CC3)no2)cc1,-5.46%,
CCc1ccc(NC(=O)Cn2ccn3nc4c(c3c2=O)CCCC4)cc1,2.41%,
CCSc1ncc(Cl)c(C(=O)Nc2cc(C)ccc2C)n1,-4.44%,
O=C(CCc1ccnc(N2CCCC2)c1)N1CCN(c2ccccc2)CC1,0.0928%,
COC(=O)[C@@H]1Cc2c([nH]c3ccccc23)[C@H]2C[C@@H](NCCN3CCOCC3)C[C@@H](c3ccccc3)N21,-7.47%,
CCN1CCN(C(=O)c2cn3cc(-c4ccc(C(F)(F)F)cc4)sc3n2)CC1,4.72%,
O=C(c1ccon1)N1CC[C@@H]2[C@@H](CCC(=O)N2CC2CCNCC2)C1,0.0233%,
Cc1nc(N(C)C)ncc1C(=O)NC(C(=O)O)c1c(C)n[nH]c1C (configuration not stated),-18%,
O=C(COc1ccc(F)cc1)NC1CCN(c2cc(-c3ccccc3)[nH]n2)CC1,1.28%,
COc1ccc(NC(=O)N[C@H]2[C@H](O)[C@@H](N3CCN(c4ccccc4)CC3)[C@@H]3OC[C@H]2O3)cc1,-6.88%,
COCCC1(NS(C)(=O)=O)CCN(C(=O)c2ccc(OC)nc2OC)CC1,0.208%,
CSCC(=O)N1CCC2(CC1)CC(c1ccccc1)CN(C)C2 (configuration not stated),0.187%,
O[C@H]1[C@H](NCc2ccco2)[C@H]2CO[C@H](O2)[C@@H]1N1CCC(Cc2ccccc2)CC1,4.17% [at 87.6 µM],
CN(Cc1cccnc1)C1CN(C(=O)Nc2ccccc2F)C1,-21%,

Structure (SMILES),"activity change, negative = cytotoxicity",Potency
CN(C)C[C@@H]1CN(S(C)(=O)=O)C[C@H]1NC(=O)c1nn(C)c2ccccc12,-3.91%,
Cc1ccc(S(=O)(=O)N2CCCC(Cn3c(C4CC4)nc4cccnc43)C2)cc1C (configuration not stated),0.546%,
CCOc1ccc(N(Cc2ccccc2)C(=O)c2nc(S(C)(=O)=O)ncc2Cl)cc1,,5.62 µM (active)
CN(Cc1ccsc1)C(=O)C1CCCN(C2CCN(C(=O)C3CC3)CC2)C1 (configuration not stated),3.93%,
O=C(Nc1ccc(C(F)(F)F)cc1)C1=NO[C@@H]2CN(CCc3ccccc3)C[C@H]12,4.72% [at 87.6 µM],
Cc1ccc(CN2CCCN(Cc3ccncc3)C(c3ccccc3)CC(=O)NCC2)s1 (configuration not stated),1.35%,
COc1cccc(-c2cccc(CN3CCCC3C(=O)NCC(C)C)c2)c1 (configuration not stated),-9.2%,
O=C1CC(c2ccccc2)N(Cc2cn[nH]c2-c2ccc(F)cc2)CCCCCN1 (configuration not stated),-15.3%,
C[C@@H](c1ccccc1)N(C)C(=O)c1cc(COc2cccc(F)c2)[nH]n1,-5.67%,
COc1cccc(CNC(=O)c2cn3cc(-c4ccc(C)cc4)sc3n2)c1,5.4%,
COc1ccc(-n2nc(C)c([C@@H]3C=C[C@@H](NC(=O)Nc4ccccc4)C3)c2C)cc1,-21% [at 87.6 µM],
O=C(C1CC=CC1)N1CCC2(CC1)NCCc1c2[nH]c2ccccc12,-15.1% [at 12.5 µM],
COc1ccc(CNC[C@H]2O[C@H](Cc3cc(-c4ccc(OC)cc4)on3)CC[C@@H]2O)cc1,3.22%,
COc1ccc(S(=O)(=O)N2C[C@@H]3C[C@H](C2)c2c(NC(=O)C4CCCCC4)ccc(=O)n2C3)cc1,-4.88%,
O=C(c1ccc(F)cc1)N1CCC(C(=O)N2CCC(c3ccccc3)CC2)CC1,0.64%,
CCCCS(=O)(=O)N1CCCC(Cn2c(C3CC3)nc3cccnc32)C1 (configuration not stated),-2.74%,
CCN(CC)CCCCNc1ncc2cc(-c3c(Cl)cccc3Cl)c(NC(=O)NC(C)(C)C)nc2n1,,15 µM (active)
COc1ccc(-c2cc(-c3cnc4[nH]ccc4c3)cn3cncc23)cn1,-7.15% [at 87.6 µM],
O=C1NC2(CCN(C(=O)c3ccccc3)C2)COc2ccccc21 (configuration not stated),9.42% [at 87.6 µM],
Cc1ccc(C(=O)N2CCCC(c3nc(C4CCOCC4)no3)C2)cn1 (configuration not stated),5.29%,
O=C(c1ccoc1)N1CCC(N2C(=O)[C@H]3CN(Cc4ccccc4)C[C@H]3C2=O)CC1,14.6%,
Cc1ccc(C(=O)N2C[C@@H](CO)[C@H](c3ccncc3)C2)c(C)c1,-0.327%,
COc1ccccc1Nc1ccnc(N2CCC(C(=O)NCc3cccc(Cl)c3)CC2)n1,-6.27%,
